Laboratory results published in PubChem BioAssay (Tox21).
Records with an inconclusive call do not appear. Activity calls are given as the source filed them. Unless noted, calls follow the shape of the dose curve; as a rule, active = well fitted curve in the direction sought with a large enough effect in the repeat runs; inconclusive = weak or mixed curves; inactive = no such curve, though single readings can be large; an effect the other way counts as inactive or inconclusive.

Legend:
[1] = qHTS assay to identify small molecule agonists of the RXR signaling pathway - cell viability counter screen (AID 1159529);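 also: HEK 293T cells carrying an RXR-alpha UAS beta-lactamase reporter; nearly all actives have a fitted effect of over 50% in size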
Procedure, shortened: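 Tox21 10K compounds were tested for cytotoxicity against GeneBLAzer RXR-alpha HEK 293T cells grown in 2% charcoal-stripped FBS. Exposure lasted 16 hr at 37 C, 5% CO2; viability read by CellTiter-Glo luminescence.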

[2] = qHTS assay to identify small molecule antagonists of the estrogen related receptor (ERR) signaling pathway from Tox21 library - cell viability counter screen (AID 1224834); also: nearly all actives have a fitted effect of over 30% in size
Procedure, shortened: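 CellTiter-Fluor fluorescence, read after 30 min at 37 C, measures viability of ERR cells. Cells plated at 2,000/well and incubated 6 h before pin-tool compound addition, then exposed 17.5 hours at 37 C.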

[3] = molecular target: Luciferin 4-monooxygenase (Photinus pyralis) (UniProt P08659); test: qHTS assay to identify small molecule inhibitors of firefly luciferase (AID 1224835); also: nearly all actives have a fitted effect of over 25% in size; also: potency is read from the fitted curve at half-maximal effect
Procedure, shortened: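 Biochemical qHTS: compounds run as interplate titrations against purified firefly enzyme, with D-luciferin and ATP each at its KM concentration. Light output recorded by CCD imaging.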

[4] = qHTS assay to identify small molecule agonists of the constitutive androstane receptor (CAR) signaling pathway - cell viability counter screen (AID 1224836); also: nearly all actives have a fitted effect of over 45% in size
Procedure, shortened: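 Fluorescence from CellTiter-Fluor indicates live cells after 23 h exposure. The human hepatoma line expresses hCAR and a CYP2B6-2.2kb reporter. Incubation medium contains 0.75 uM PK11195 (final).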

[5] = qHTS assay to identify small molecule antagonists of the constitutive androstane receptor (CAR) signaling pathway - cell viability counter screen (AID 1224837); also: nearly all actives have a fitted effect of over 45% in size
Procedure, shortened: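 Cytotoxicity counter-screen: CellTiter-Fluor fluorescence after 23 h compound exposure (15-point qHTS) in double-stable HepG2-CYP2B6-hCAR cells, with 50 nM CITCO added.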

[6] = qHTS assay to identify small molecule antagonists of the estrogen related receptor signaling pathway with the pleiotropic PPARgamma coactivator (PGC) from Tox21 10K library - cell viability counter screen (AID 1224840; active = well fitted cell-killing curve with a large enough effect in the repeat runs, not every such curve was filed as active; also: nearly all actives have a fitted effect of over 40% in size)
Procedure, shortened: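 Counter-screen for cytotoxicity: after 17.5 h compound exposure at 37 C, CellTiter-Fluor reagent added to PGC/ERR cells for 30 min and fluorescence read. Cells were seeded at 2,000 per well 6 h before dosing.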

[7] = qHTS assay to identify small molecule antagonists of the estrogen related receptor signaling pathway with the pleiotropic PPARgamma coactivator (PGC) from Tox21 10K library (AID 1224841; call rule not given here; also: actives are mostly falling curves and most rising ones were filed inactive; nearly all actives have a fitted effect of over 50% in size)
Procedure, shortened: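 Luminescence (One-Glo, 30 min at room temperature) after 18 h compound treatment at 37 C of PGC/ERR reporter cells plated at 2,000 cells/well and settled 6 h beforehand.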

[8] = qHTS assay to identify small molecule agonists of the estrogen related receptor signaling pathway with the pleiotropic PPARgamma coactivator (PGC) from Tox21 10K library (AID 1224842); also: nearly all actives have a fitted effect of over 15% in size
Procedure, shortened: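 PGC/ERR reporter cell line, 2,000 cells per well, incubated 6 h at 37 C before 23 nL compound in DMSO was added. After 18 h at 37 C, One-Glo luminescence read following 30 min at room temperature.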

[9] = qHTS assay to identify small molecule agonists of the hypoxia (HIF-1) signaling pathway - cell viability counter screen (AID 1224844; calls by dose curve; also: nearly all actives have a fitted effect of over 50% in size)
Procedure, shortened: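 Cytotoxicity measured by CellTiter-Glo ATP luminescence in the wells also read for beta-lactamase signal. Cells were HRE-bla ME-180 (2,000/well, 0.5% dialyzed FBS), exposed to compounds for 17 h at 37C.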

[10] = qHTS assay to identify small molecule agonists of H2AX (AID 1224845; active = well fitted activation curve with a large enough effect in the signal ratio in the repeat runs, not every such curve was filed as active; the % refers to the signal ratio)
Procedure, shortened: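 Wild-type CHO-K1 cells, plated overnight, exposed 3hr at 37C to 15 concentrations (0.76% DMSO final). Lysed, then HTRF anti-pH2AX (S139) cryptate and anti-H2AX-d2 antibodies, 24 hr room temperature; 665/620 nm emission read.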

[11] = qHTS assay to identify small molecule agonists of the hypoxia (HIF-1) signaling pathway (AID 1224846; active = well fitted activation curve with a large enough effect in the signal ratio in the repeat runs, not every such curve was filed as active; the % refers to the signal ratio)
Procedure, shortened: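 Compounds added to ME-180 cells carrying hypoxia-response-element beta-lactamase reporter (0.5% dialyzed FBS, 5 h preplating), 17 h at 37C; agonist activity detected by CCF4-AM B/G FRET read-out.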

[12] = qHTS assay to identify small molecule agonists of H2AX - cell viability counter screen (AID 1224847; calls by dose curve; also: top concentration of the series differs between compounds; nearly all actives have a fitted effect of over 30% in size)
Procedure, shortened: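 Viability of CHO-K1 (wild type) cells after 3 hr compound exposure was measured by CellTiter-Glo luminescence.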

[13] = qHTS assay to identify small molecule antagonists of the estrogen related receptor (ERR) signaling pathway from Tox21 library (AID 1224848); also: nearly all actives have a fitted effect of over 50% in size
Procedure, shortened: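 Compounds dissolved in DMSO are pin-transferred onto ERR reporter cells (2,000 per well) that have settled for 6 h at 37 C. Plates then incubate 18 h at 37 C before ONE-Glo luciferase reagent and a luminescence read 30 min later.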

[14] = qHTS assay to identify small molecule agonists of the estrogen related receptor (ERR) signaling pathway from Tox21 library (AID 1224849; calls by dose curve; also: nearly all actives have a fitted effect of over 15% in size); details: ERR reporter cell line, ONE-Glo luciferase, 18 h; at 92.4 µM (top of the series) unless noted
Procedure, shortened: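 Luminescent agonist read-out (One-Glo, 30-minute room-temperature incubation) following 18-hour compound treatment at 37 C of the ERR cell line, which had been plated 6 hours before dosing.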

[15] = qHTS assay to identify small molecule antagonists of the retinoic acid receptor (RAR) signaling pathway (AID 1159552; also: nearly all actives have a fitted effect of over 50% in size)
Procedure, shortened: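 Overnight-plated C3RL4 reporter cells get compound, then retinol to 1 uM final; plates sit 6 hr at 37 C, 5% CO2. A luciferase reagent is added and light output recorded after 30 min at room temperature.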

[16] = qHTS assay to identify small molecule agonists of the retinoic acid receptor (RAR) signaling pathway (AID 1159553); also: potency is read from the fitted curve at half-maximal effect
Procedure, shortened: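 Luminescence was measured 30 min after luciferase reagent addition at room temperature. Before that, C3RL4 reporter cells (1,000 per well, plated overnight) were treated with compound for 6 hr at 37 C and 5% CO2.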

[17] = molecular target: Nuclear receptor subfamily 1 group I member 3 (Homo sapiens) (UniProt Q14994); test: qHTS assay to identify small molecule antagonists of the constitutive androstane receptor (CAR) signaling pathway (AID 1224838);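 also: HepG2 cells stably expressing hCAR with CYP2B6 luciferase reporter stimulated by CITCO; nearly all actives have a fitted effect of over 40% in size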
Procedure, shortened: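 Antagonism measured as luciferase signal (ONE-Glo, 30 min, room temperature) in CAR-stimulated cells: HepG2-CYP2B6-hCAR double-stable line exposed 24 hr at 37 C to compound in a 15-point series plus 50 nM CITCO.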

[18] = molecular target: Nuclear receptor subfamily 1 group I member 3 (Homo sapiens) (UniProt Q14994); test: qHTS assay to identify small molecule agonists of the constitutive androstane receptor (CAR) signaling pathway (AID 1224839);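 also: HepG2 cells stably carrying human CAR and a CYP2B6 luciferase reporter; nearly all actives have a fitted effect of over 15% in size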
Procedure, shortened: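 Stable hCAR/CYP2B6-2.2kb HepG2 line in DMEM with 10% FBS; compounds (15 concentrations) and 0.75 uM PK11195 final, 24 h at 37 C/5% CO2, then ONE-Glo luminescence after 30 min.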

[19] = molecular target: Thyrotropin receptor (Homo sapiens) (UniProt P16473); test: qHTS assay to identify small molecule agonists of the thyroid stimulating hormone receptor (TSHR) signaling pathway (AID 1224843; calls by dose curve; also: nearly all actives have a fitted effect of over 45% in size)
Procedure, shortened: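 HEK293/TSHR, 800 cells/well; cpd 30 min RT; add cAMP-d2 + anti-cAMP-cryptate, 1 h RT; fluorescence read on plate reader. 15-pt titration, n=3.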
% is scaled to controls: 0 for no effect and ±100 for the full control effect.

Chain of Nuclear receptor subfamily 1 group I member 3 (Homo sapiens) (Q14994 whole entry, looked up): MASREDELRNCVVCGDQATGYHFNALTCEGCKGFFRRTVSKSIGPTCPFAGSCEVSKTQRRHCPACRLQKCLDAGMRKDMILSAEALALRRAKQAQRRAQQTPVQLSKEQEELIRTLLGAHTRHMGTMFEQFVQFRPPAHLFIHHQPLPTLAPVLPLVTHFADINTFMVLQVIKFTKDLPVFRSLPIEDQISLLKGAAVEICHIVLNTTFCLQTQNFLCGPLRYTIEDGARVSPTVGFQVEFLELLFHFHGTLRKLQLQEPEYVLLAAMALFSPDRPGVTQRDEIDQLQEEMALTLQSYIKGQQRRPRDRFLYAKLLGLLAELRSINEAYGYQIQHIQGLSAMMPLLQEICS
Chain of Luciferin 4-monooxygenase (Photinus pyralis) (P08659 whole entry, looked up): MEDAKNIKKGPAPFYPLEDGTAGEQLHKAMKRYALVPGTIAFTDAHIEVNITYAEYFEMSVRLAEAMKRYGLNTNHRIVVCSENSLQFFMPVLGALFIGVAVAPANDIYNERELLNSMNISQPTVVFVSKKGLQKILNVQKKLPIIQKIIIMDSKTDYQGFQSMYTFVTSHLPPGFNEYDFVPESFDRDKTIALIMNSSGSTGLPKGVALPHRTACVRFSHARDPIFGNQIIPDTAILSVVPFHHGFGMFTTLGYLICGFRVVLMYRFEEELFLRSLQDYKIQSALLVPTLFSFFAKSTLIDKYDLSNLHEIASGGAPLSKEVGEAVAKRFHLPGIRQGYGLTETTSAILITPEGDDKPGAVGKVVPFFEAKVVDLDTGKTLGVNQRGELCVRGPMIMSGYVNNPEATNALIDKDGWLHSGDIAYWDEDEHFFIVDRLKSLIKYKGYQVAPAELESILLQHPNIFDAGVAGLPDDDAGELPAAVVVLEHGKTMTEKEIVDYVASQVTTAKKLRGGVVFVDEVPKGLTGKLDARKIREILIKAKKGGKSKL
Chain of Thyrotropin receptor (Homo sapiens) (P16473 whole entry, looked up): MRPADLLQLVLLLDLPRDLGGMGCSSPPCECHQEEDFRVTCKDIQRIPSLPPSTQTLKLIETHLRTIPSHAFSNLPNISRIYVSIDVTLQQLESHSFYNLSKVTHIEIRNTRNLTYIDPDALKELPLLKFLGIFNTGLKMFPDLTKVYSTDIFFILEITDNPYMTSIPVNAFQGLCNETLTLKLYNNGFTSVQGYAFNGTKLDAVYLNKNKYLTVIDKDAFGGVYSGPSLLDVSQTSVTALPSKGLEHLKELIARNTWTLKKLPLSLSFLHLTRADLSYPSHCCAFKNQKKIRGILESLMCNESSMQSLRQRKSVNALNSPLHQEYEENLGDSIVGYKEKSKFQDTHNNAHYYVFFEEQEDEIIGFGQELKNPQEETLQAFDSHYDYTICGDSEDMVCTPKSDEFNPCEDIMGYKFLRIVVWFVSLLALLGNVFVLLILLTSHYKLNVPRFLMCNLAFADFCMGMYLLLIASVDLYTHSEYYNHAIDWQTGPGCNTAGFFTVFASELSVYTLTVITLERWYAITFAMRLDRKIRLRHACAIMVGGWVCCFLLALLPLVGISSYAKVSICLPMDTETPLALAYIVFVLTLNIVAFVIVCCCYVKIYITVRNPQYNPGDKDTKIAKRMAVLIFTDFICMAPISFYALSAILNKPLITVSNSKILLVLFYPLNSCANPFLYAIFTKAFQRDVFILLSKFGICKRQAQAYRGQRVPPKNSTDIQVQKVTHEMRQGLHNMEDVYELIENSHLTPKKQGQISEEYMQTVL

C=CCCCCCCCCOC(C)=O
inactive: Potency [1] | outcome [2] | Potency [3] | outcome [4] | outcome [5] | outcome [6] | Potency [7] | Potency [8] | outcome [9] | outcome [10] | outcome [11] | outcome [12] | outcome [13] | activity change, positive = activation [14] 7.36%

Cc1cc(C)c(N)c(Cl)c1
inactive: Potency [1] | outcome [15] | Potency [16] | outcome [2] | Potency [3] | outcome [4] | outcome [5] | outcome [17] | Potency [18] | outcome [6] | Potency [19] | outcome [9] | outcome [10] | outcome [11] | outcome [12]

COC(=O)c1cc(Cl)c(NC(C)=O)cc1OC
inactive: Potency [1] | outcome [15] | Potency [16] | outcome [2] | Potency [3] | outcome [4] | outcome [5] | outcome [17] | Potency [18] | Potency [19] | outcome [9] | outcome [10] | outcome [11] | outcome [12]

CN(C)CCc1c[nH]c2ccc(C[C@H]3COC(=O)N3)cc12
inactive: Potency [1] | outcome [15] | Potency [16] | outcome [2] | Potency [3] | outcome [4] | outcome [6] | Potency [19] | outcome [10] | outcome [11] | outcome [12]

CCCC(=O)CC
inactive: Potency [1] | outcome [15] | Potency [16] | outcome [2] | Potency [3] | outcome [4] | outcome [17] | Potency [18] | outcome [6] | Potency [19] | outcome [9] | outcome [10] | outcome [11] | outcome [12]

CCCCCCC(=O)c1ccccc1
inactive: Potency [1] | outcome [15] | outcome [2] | outcome [4] | outcome [5] | outcome [17] | outcome [6] | Potency [7] | Potency [8] | Potency [19] | outcome [9] | outcome [10] | outcome [11] | outcome [12] | outcome [13] | activity change, positive = activation [14] 3.5%
active: Potency [16] 54.5 µM | Potency [3] 7.1 µM

Cc1ccc(N)nc1
inactive: Potency [1] | outcome [15] | Potency [16] | outcome [2] | Potency [3] | outcome [4] | outcome [6] | Potency [7] | Potency [8] | Potency [19] | outcome [9] | outcome [10] | outcome [11] | outcome [12] | outcome [13] | activity change, positive = activation [14] 3.66%
